Hits are enriched below; roughly 21% of the tested compounds scored in any of these assays.
Cycloheximide cs = counter-screen hit for Shiga toxin inhibitors, cycloheximide; cell reporter, cycloheximide protein synthesis inhibition counterscreen; max response, %; 300,000 compounds, 12% hits; AID 2314; in the data active means max response mostly above about 13%, no sharp cut-off; inactive means mostly below about 14%; further: read at 38.3 µM for the half of the compounds with a filed dose; 0% is about no effect
NS1 inh = blocks influenza NS1 protein function | Potency, µM (titrated, usually from 46.1 µM), without a hit: at the top dose activity, positive = more growth | 270,000 compounds, 0.4% hits; calls by dose curve; further: potency means the concentration at half of the fitted maximal effect; actives are rising curves; nearly all actives have a fitted effect of over 50% in size
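Recovery from NS1-induced slow growth read by OD600 in budding yeast switched to galactose assay medium (pH 6.0, -URA) at 1:100 dilution. Compound 23 nl per well; the matching strain lacking NS1 serves as control.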
Pf growth 96h = P. falciparum growth inhibition at 96 hours. AID 504834. 320,000 compounds, 6.9% hits. Potency, µM (doses to about 28.7 µM), for inactives: at the top dose activity change, negative = inhibition, usual class: inhibitors. P. falciparum luciferase reporter growth, 96 h; further: potency means the concentration at half of the fitted maximal effect; on the % scale 0 is the no-effect control and ±100 the full control effect
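P. falciparum expressing integrated firefly luciferase, in erythrocytes at 2% hematocrit, 0.05% parasitemia, incubated with compounds 96 h at 37 C, 5% CO2. Growth inhibition read as loss of luminescence; two-generation exposure targets delayed-death apicoplast inhibitors.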
Sm TGR block = S. mansoni TGR enzyme inhibition; Q962Y6; purified TGR, DTNB reduction, TNB absorbance 405 nm; Potency, µM (titrated, usually from 114 µM), without a hit: at the highest dose activity change, negative = inhibition, usual class: inhibitors; 360,000 compounds, 3% hits; AID 485364; further: potency means the concentration at half of the fitted maximal effect; on the % scale 0 is the no-effect control and ±100 the full control effect; nearly all actives have a fitted effect of over 60% in size
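TGR 20 nM + NADPH 100 uM (dispensed conc.), cpd preinc 15 min RT; start with NADPH (500 uM addition) then DTNB (15 mM addition). Kinetic TNB absorbance, 405 nm filter. Four-parameter Hill fit across titration.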
Shiga inhibitor = inhibitors of Shiga toxin in Vero cells | Vero cells, Shiga toxin protein synthesis inhibition reporter | inhibition, % at 38.7 µM | 290,000 compounds, 9.2% hits; in the data active means inhibition mostly above about 28%, no sharp cut-off; inactive means mostly below about 43%; further: 0% is about no effect
Pf growth 48h = P. falciparum growth inhibition at 48 hours (one generation); P. falciparum luciferase growth in erythrocytes, 48 h; Potency, µM (top dose mostly 28.7 µM), for inactives: at the top dose activity change, negative = inhibition, actives largely listed as inhibitors; 310,000 compounds, 5.9% hits; further: potency means the concentration at half of the fitted maximal effect; on the % scale 0 is the no-effect control and ±100 the full control effect
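Growth was read as firefly luciferase luminescence after a 48 h, 37 C, 5% CO2 exposure of compounds to reporter-bearing P. falciparum cultures (0.1% parasitemia, 2% hematocrit final) in Albumax-supplemented RPMI 1640.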
* = called active by the depositor; ? = inconclusive; . = not tested or not shown; + = active, no number; [ ] = dose if it differs, or a comment. Unless noted, the call rests on the fitted dose curve; in most records, active means well fitted curve in the direction sought with a large enough effect; inconclusive means small, poorly fitted or top-dose-only effect, or another doubt; inactive means no such curve, though single readings can be large; an effect the other way counts as inactive or inconclusive.

SMILES | Cycloheximide cs | NS1 inh | Pf growth 96h | Sm TGR block | Shiga inhibitor | Pf growth 48h
Cn1c2ccccc2c(=O)c2c(=O)n(-c3ccccc3)c(C3CCCCC3)nc21 | -4 | 29% | 9.3µM* | 0% | 14 | 9.3µM*
Cc1nn(C)c(Cl)c1CN1CCCC(C(=O)Nc2ccc(-c3cscn3)cc2)C1 (centres undefined) | 1 | 25% | ? | -2% | -6 | ?
CCn1c2ccccc2c2cc(/C=N/n3cnnc3)ccc21 | -2 | -107% | -16% | 18%[11.4 µM] | -17 | .
COC(=O)c1cc(Cl)nc2ccccc12 | -3 | 10% | ? | 17% | -37 | -1%
CCOCc1c(C(=O)Nc2ccccc2N2CCN(C)CC2)oc2ccccc12 | . | . | 13µM* | -1% | . | ?
CC(=O)CCC(=O)N1CCCC(CNC(=O)c2ccc(-c3ccccc3)cc2)C1 (centres undefined) | 21* | -4% | ? | 4% | 42* | -17%
CCN(CC)c1ccc(C(=O)c2ccccc2C(=O)O)c(O)c1 | 22* | 21% | 18% | -11% | 28* | 1%
CCc1nnc(NC(=O)c2ccncc2)s1 | -4 | -3% | 38% | 1% | 12 | 36%
C[CH2][Hg][S]c1ccccc1C(=O)O | . | . | 1.2µM* | . | . | 1.9µM*
COc1cccc2cc(C(=O)c3ccccc3)oc12 | 68* | -36% | -29% | 7% | 166* | 32%
CCOc1ccc(NS(=O)(=O)c2ccc3[nH]cc(C(=O)NCC4CCCO4)c(=O)c3c2)cc1 (centres undefined) | 38 | -52% | 0.029µM* | -2% | 10 | 111%
Cc1ccccc1C(=O)NC1CCS(=O)(=O)C1 (centres undefined) | 7 | 0% | . | 2% | -8 | 2%
O=C(CCCN1C(=O)/C(=C/c2ccccc2Cl)SC1=S)NCCCN1CCOCC1 | -4 | 20% | ? | 3% | -9 | 12µM*
CNC(=O)c1ccsc1NC(=O)c1ccccc1 | 25* | -48% | ? | 4% | 16* | 41%
COc1cccc(CNS(=O)(=O)c2cc(-c3cc(C)no3)ccc2C(C)C)c1 | -5 | -33% | -2% | 8% | -4 | 13%
O=C(/C=C/c1ccccc1)Nc1ccc(Br)cn1 | 31* | -7% | 123% | 1% | + | 428%
c1ccc2c(c1)SCc1nnc(-c3ccncc3)n1-2 | -2 | 2% | 0% | 17% | -14 | 7%
O=C(N/N=C/c1cccc([N+](=O)[O-])c1)c1ccc(COc2ccccc2-c2ccccc2)cc1 | -2 | 13% | ? | 3% | -7 | ?
CNC(=O)c1ccsc1NC(=O)CCS(=O)(=O)c1ccccc1 | 15 | . | ? | -9% | 16 | ?
Cc1ccc(NCc2ccccc2OCc2ccccc2F)cc1 | 18* | -9% | ? | -3% | 27* | .
Cc1cccc(NS(=O)(=O)c2cccc(C(=O)NCC3(N4CCCCC4)CCCCC3)c2)c1 | . | . | 8.3µM* | -8% | . | 6.6µM*
CCC(C(=O)Nc1ccc2c(c1)OCCO2)n1nnc2ccccc2c1=O (centres undefined) | 59* | -3% | 126% | -8% | 66* | 124%
CN1CCC[C@H](C(=O)OCC(=O)[C@]2(O)CC[C@@H]3[C@H]4CCC5=CC(=O)CC[C@@]5(C)[C@H]4[C@@H](O)C[C@]32C)C1 | . | -6% | . | . | . | .
Cc1ccccc1-n1c(O)c(C(c2ccncc2)c2c(O)n(-c3ccccc3C)c(=O)[nH]c2=O)c(=O)[nH]c1=O | 1 | 2% | 5% | 1.1µM* | -8 | -3%
CCN(CC)CC(=O)NN=C(c1ccccc1)c1ccccc1 | -6 | -3% | -25% | 15% | -3 | -12%
